# Screening results: PubChem BioAssay, National Center for Advancing Translational Sciences (NCATS)
# LDHA block = qHTS assay for inhibitors of human lactate dehydrogenase. L-lactate dehydrogenase A chain (Homo sapiens), P00338. purified LDHA, NADH/diaphorase-resazurin fluorescence; stronger effect = lower value. activity change, % (values are at about 110 or 230 µM). hit rate 0.15% among 480,000; in the data active = activity change below about -30%; inconclusive = mostly about -25% to -30%;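 also: plate controls were DMSO wells for no effect and wells without enzyme for full effect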
#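 Enzyme activity of human lactate dehydrogenase 5 (2 nM; 0.06 mM NADH, 0.2 mM pyruvate, 5 min, RT) is measured via a resazurin/diaphorase fluorescence readout of residual NADH.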
# RORg inh = qHTS for inhibitors of ROR gamma transcriptional activity; Drosophila S2 Gal4-RORgamma UAS-luciferase reporter, 20 h; Potency, µM (top dose mostly 53.6 µM), for inactives: top-dose activity change, negative = inhibition, usual class: inhibitors; hit rate 5.4% among 310,000; also: potency is read from the fitted curve at half-maximal effect; nearly all actives have a fitted effect of over 60% in size
# Target sequence (P51450 whole entry, looked up, the tested form may be a part): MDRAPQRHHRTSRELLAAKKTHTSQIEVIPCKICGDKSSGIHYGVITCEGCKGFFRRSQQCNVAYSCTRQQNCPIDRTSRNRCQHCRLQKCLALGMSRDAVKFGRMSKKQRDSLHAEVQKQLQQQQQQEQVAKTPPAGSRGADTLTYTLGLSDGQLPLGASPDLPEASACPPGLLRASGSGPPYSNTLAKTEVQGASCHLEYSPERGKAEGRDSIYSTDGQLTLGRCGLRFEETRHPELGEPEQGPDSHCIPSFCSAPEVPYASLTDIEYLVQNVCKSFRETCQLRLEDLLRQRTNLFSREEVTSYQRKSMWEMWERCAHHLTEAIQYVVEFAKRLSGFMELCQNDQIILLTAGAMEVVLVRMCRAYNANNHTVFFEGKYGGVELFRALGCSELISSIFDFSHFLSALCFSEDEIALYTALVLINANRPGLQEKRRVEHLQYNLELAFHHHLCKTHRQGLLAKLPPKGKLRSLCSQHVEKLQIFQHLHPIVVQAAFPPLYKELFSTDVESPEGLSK
#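 Schneider cells (Drosophila), stable Gal4 DBD–ROR gamma + UAS-luc; 1 hr cmpd preincubation; Cu2+ induction 700 uM final; 20 hr ambient; luminescence.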
# Gal4-VP16 FLuc = VP16 counterscreen qHTS for inhibitors of ROR gamma transcriptional activity. Drosophila S2 Gal4-VP16 UAS-luciferase, luminescence, 20 h. Potency, µM (highest dose often 53.6 µM), without a hit: at the top dose activity, negative = inhibition, actives largely listed as inhibitors. hit rate 3.5% among 310,000;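 also: Gal4-VP16 expression switched on by copper sulfate through the metallothionein promoter; potency is read from the fitted curve at half-maximal effect; nearly all actives have a fitted effect of over 50% in size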
# TDP1 cell CPT = qHTS for Inhibitors of human tyrosyl-DNA phosphodiesterase 1 (TDP1): qHTS in cells in presence of CPT | chicken DT40 Tdp1-/-;hTDP1 cells + 20 nM CPT, ATP luminescence, 48 h | Potency, µM (highest dose often 46.2 µM), without a hit: at the highest dose activity change, negative = growth inhibition, usual class: inhibitors | hit rate 12% among 420,000 | AID 686979, 2013; also: potency is read from the fitted curve at half-maximal effect; nearly all actives have a fitted effect of over 55% in size
#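 Chicken DT40 Tdp1-/- cells complemented with human TDP1, 400 cells/well, exposed to compounds plus 20 nM camptothecin for at least 48 h at 37 C; viability read as ATP content by CellTiter-Glo luminescence.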
# IL-1B inflam inh = qHTS for Inhibitors of Inflammasome Signaling: IL-1-beta AlphaLISA Primary Screen; THP-1 LPS/ATP IL-1B secretion, AlphaLISA, 16 h; stronger effect = lower value; activity change, % at 57.5 µM; hit rate 4.7% among 360,000; in the data active = activity change below about -50%; inconclusive = mostly about -30% to -49%
#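 Secreted IL-1B measured by AlphaLISA bead assay after 16 h compound exposure of THP-1 cells; compounds (final up to 57.5 uM) added 1 h before LPS (250 ng/mL) and ATP (1.25 mM) stimulation; lower signal means less secretion.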
# DT40 TDP1 no CPT = qHTS for Inhibitors of human tyrosyl-DNA phosphodiesterase 1 (TDP1): qHTS in cells in absence of CPT; DT40 Tdp1-/- hTDP1 cells, no CPT, ATP luminescence, 48 h; Potency, µM (doses to about 46.2 µM), for the others: top-dose activity change, negative = growth inhibition, most hits filed as inhibitors; hit rate 15% among 420,000; AID 686978, 2013; also: potency is read from the fitted curve at half-maximal effect; nearly all actives have a fitted effect of over 55% in size
#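 No-CPT arm: Tdp1-/-;hTDP1 DT40 cells (400/well) plus compounds, incubated ≥48 hr at 37 °C. Readout CellTiter-Glo luminescence.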
# Starred values were filed as active, the others as inactive; ? = inconclusive; / = not tested or not shown; [ ] = dose if it differs, or a comment. Only some compounds are listed: those with a hit (about 18% of all), similar ones and a draw of the others. Unless noted, calls follow the shape of the dose curve; as a rule, active = well fitted curve in the direction sought with a large enough effect; inconclusive = small, poorly fitted or top-dose-only effect, or another doubt; inactive = no such curve, though single readings can be large; an effect the other way counts as inactive or inconclusive. Unless noted, % is scaled to controls: 0 for no effect and ±100 for the full control effect.
SMILES,LDHA block,RORg inh,Gal4-VP16 FLuc,TDP1 cell CPT,IL-1B inflam inh,DT40 TDP1 no CPT
CC(C)Sc1ncc(Cl)c(C(=O)Nc2ccc(S(=O)(=O)N3CCCCC3C)cc2)n1 (stereo not given),1.7,/,/,?,/,18.4µM*
Cc1ccc(F)c(NC(=O)CCNC(=O)c2ccco2)c1,-0.4,/,/,/,/,/
COc1ccc(C(=O)CC(=O)Nc2ccc([N+](=O)[O-])cc2)cc1,0.2,?,3.2%,16.4µM*,?,?
COc1ccc(C(=O)Nc2ccccc2C(=O)N/N=C/c2cccc3ccccc23)cc1,-2.2,1µM*,0.794µM*,20.6µM*,37.2,16.4µM*
CNS(=O)(=O)c1ccc(C(=O)NCC2(c3ccccc3)CC2)cc1,10.6,/,/,/,/,/
CC(NC(=O)C(C)(Cl)Cl)C12CC3CC(CC(C3)C1)C2 (stereo not given),2.7,/,/,/,/,/
O/N=C/c1cn(-c2ccccc2)nc1-c1ccc2c(c1)OCCO2,-5.4,39.7%,-3.5%,-10.8%,-88.4*,-10.3%
N#CCCN1CCN(c2ccc(NC(=O)c3ccc(F)cc3)c(C(=O)O)c2)CC1,-21.3,/,/,/,/,/
O=C(c1ccccc1)N1N=C(C(F)(F)F)CC1(O)c1ccccc1 (stereo not given),-3.3,-24.1%[1.91 µM],?,-1.9%,27.2,?
COc1ccc(C(=O)C2CCCN(Cc3ccc4c(c3)OCCO4)C2)cc1F (stereo not given),-1.2,2.4%,3.6%,?,-5.4,-21.4%
Cc1ccc(Nc2ncc(C(=O)NC3CCCC(C)C3C)c3ccccc23)cc1Cl (stereo not given),-1.1,/,/,/,/,/
O=S(=O)(c1ccc2nc(N3CCN(c4ccc(F)cc4)CC3)ccc2c1)N1CCCC1,-10.6,/,/,/,/,/
COc1ccc(-c2nc3n(c(=O)c2C#N)CCS3)cc1,-3.9,14.8%,0.0%,2.1%,-11.6,2.6%
CC1(C)CC(=O)C2=C(C1)NC(Nc1nc3ccccc3o1)=NC21CCCCC1,-1.5,-6.6%,-2.1%,?,24.0,23.1µM*
O=C(NC1(C(F)(F)F)N=C(c2ccccc2)N(Cc2ccco2)C1=O)c1cccs1 (stereo not given),-3.3,/,/,/,/,/
CCC1=NN(C(=O)c2cccnc2)C(O)(C(F)(F)F)C1 (stereo not given),1.7,11.2µM*,?,16.4µM*,0.4,?
Cc1c(C(=O)NCc2ccc(Cl)c(Cl)c2)sc(=O)n1Cc1ccccc1F,1.1,/,/,?,-14.7,?
NC(=O)CN(CC1CCOC1)C1CC1 (stereo not given),8.0,/,/,/,/,/
COc1ccc(NS(=O)(=O)c2ccc(N3CCCCC3)c(N)c2)cc1,-1.1,/,/,2.59µM*,-5.0,1.3µM*
Cn1cnc([N+](=O)[O-])c1Sc1nnc(-c2cccnc2)n1C,1.3,?,?,?,-25.7,?
Nc1ncc(-c2ccccc2)c(-c2ccc(O)cc2O)n1,-3.7,30.5%,-1.4%,-6.9%,-92.5*,?
O=Cc1cc2ccccc2nc1SCc1ccc(Cl)cc1,1.4,?,-20.6%,1.03µM*,-3.2,1.03µM*
Cc1ccccc1-c1nnc(-c2ccccc2)o1,1.3,29.4%,-8.0%,?,21.1,?
Cc1cc(-n2c(C)cc(C(=O)CSc3nnc(COc4ccccc4Cl)o3)c2C)no1,5.9,/,/,/,/,/
Cc1cc(C(=O)OCc2nnc(-c3ccccc3)o2)c(C)n1-c1ccccc1,-4.8,?,-4.2%,18.4µM*,-16.3,20.6µM*
SMILES,LDHA block,RORg inh,Gal4-VP16 FLuc,TDP1 cell CPT,IL-1B inflam inh,DT40 TDP1 no CPT
CCN1CCN(C(=O)CS(=O)Cc2nc(-c3ccc(OC)c(OC)c3)oc2C)CC1 (stereo not given),10.8,/,/,/,/,/
Cc1cc(C)c2oc(C(=O)Nc3nnc(C)s3)cc(=O)c2c1,1.7,/,/,/,/,/
Cn1c(=O)c(=O)n(C)c2cc(S(=O)(=O)Nc3ccc4c(c3)OCCO4)ccc21,4.2,5.5%[0.365 µM],/,?,19.3,?
O=C(CCCc1nc2ccccc2s1)NC1CCCC1,9.1,/,/,/,/,/
Cc1ccccc1/C(N)=N/OC(=O)N1c2ccccc2Sc2ccccc21,1.3,?,?,11.2µM*,-6.9,12.6µM*
CC(=O)N1c2c(ccc3ccccc23)C(C)CC12CCCCC2 (stereo not given),-2.6,-16.8%,1.3%,?,17.4,?
COC(=O)CSC1=C(C#N)C(=O)NC(c2ccccc2)S1 (stereo not given),-1.9,-11.0%,1.7%,2.59µM*,?,2.06µM*
CCC(C)Sc1nc2c(c(=O)[nH]1)C(c1cccs1)C1=C(CCCC1=O)N2 (stereo not given),-0.1,2.4%,0.5%,?,-10.3,20.6µM*
COc1ccc(-c2nc(-c3ccccc3)c(-c3cc([N+](=O)[O-])ccc3C)[nH]2)cc1OC,-6.8,25.9%,-2.1%,23.1µM*,-6.1,18.4µM*
Cc1ccc(/C=N\Nc2nc3ccc(Cl)cc3[nH]2)o1,-3.6,6.31µM*,12.6µM*,?,?,20.6µM*
CC(C)(C)c1ccc(C(=O)NCC(c2cccnc2)N2CCc3ccccc3C2)cc1 (stereo not given),1.1,/,/,2.31µM*,/,1.84µM*
Cc1nn(-c2ccccc2)c2nc(N)c(C#N)c(-c3ccc(O)c(O)c3)c12,4.5,5.8%,-14.1%,?,-7.5,?
COc1ccc(C)cc1C1=Nc2ccccc2C1(C)C,-8.1,12.6µM*,?,-5.5%,0.0,-13.7%
O=C(c1c(F)cccc1F)N(Cc1ccccc1)Cc1ccccc1,0.6,-7.5%,16.6%,11.6µM*,?,11.6µM*
Cc1nc(N2CCN(S(=O)(=O)c3cccc4nonc34)CC2)c2c3c(sc2n1)CCCC3,-0.2,-33.6%,3.6%,?,-2.9,16.4µM*
Cc1ccc(C)c(OCC(=O)OCC(=O)Nc2c(C)nn(-c3ccccc3)c2C)c1,-0.8,/,/,-8.7%,11.9,1.7%
Cc1cccc(Nc2nc3ccccc3nc2NS(=O)(=O)c2cccc(Cl)c2)c1,0.3,/,/,/,/,/
COc1ccc2c(Sc3ccccc3)c(C(=O)N3CCC(C)CC3)[nH]c2c1,3.1,/,/,20.6µM*,/,?
O=C(Cn1nc(Br)nc1Br)c1ccc(Cl)cc1,-2.7,/,/,/,/,/
Cc1ccccc1OCC(=O)Nc1nc2ccccc2[nH]1,-7.4,7.08µM*,?,28.9%,-23.3,-5.0%
CCn1cc([N+](=O)[O-])c(C(=O)N2N=C(c3cccc4ccccc34)CC2c2ccccc2O)n1 (stereo not given),-3.8,-0.2%,?,?,?,12.6µM*
